Data taken from ChEMBL document CHEMBL3433997, “St. Jude Leishmania screening dataset” (2016).

These compounds were tested against Glucose transporter (Leishmania mexicana) (UniProt O61059) (assay: ST_JUDE_LEISH: Cytotoxicity at 2uM final concentration against transgenic Leishmania Mexicana promastigotes LmGT2 that are glucose transport deficient and complemented with the L. Mexicana glucose transporter 2. Activity is measured by DNA content using SYBR green in vitro).
Format: functional
Compound `CCN(CC)CCCn1c(N)c(-c2nc3ccccc3[nH]2)c2nc(C#N)c(C#N)nc21` has an inhibition of 4.63%.
For `Cn1cc(C2CCN(CCCCNC(=O)c3ccc(-c4ccc(C(F)(F)F)cc4)c(CO)c3)CC2)c2ccccc21`, the inhibition was 2.35%.
In the case of `Cc1[nH]c(C)c([N+](=O)[O-])c(=O)c1-c1ccc(Oc2ccccc2)cc1`, the inhibition is reported as -1.98%.
With `O=C(Nc1cccc(CN2CCCN(Cc3ccc(O)cc3)CC2)c1)c1cc2ccccc2o1` the inhibition was 1.62%.
`CS(=O)(=O)Cc1ccc(Nc2nccc(N3CCCc4cc(NC(=O)Nc5cccc(C(F)(F)F)c5)ccc43)n2)cc1` gave an inhibition of 2.08%.
With `Cc1ccc2c(Cc3cnc(N)nc3N)cc(C)c(N)c2n1` the inhibition was -0.09%.
`Cc1cc(N[C@@H](Cc2ccccc2)C(=O)NCCOc2ccccc2)nc(Nc2ccccc2)n1` showed an inhibition of 2.62%.
`O=C(Nc1ccc(N2CCCN(Cc3cccc(F)c3)CC2)cc1)c1ccccc1` gave an inhibition of -0.78%.
For `COCCN1CCN(Cc2ccc(-c3ccc(-c4nc5cc(F)ccc5[nH]4)cc3)cc2)CC1`, the inhibition was 0.87%.
Compound `COc1ccc2nc(N=C3NC4(c5ccccc5)NC(=Nc5nc6ccc(OC)cc6[nH]5)NC4(c4ccccc4)N3)[nH]c2c1` (centres undefined) has an inhibition of -0.87%.
With `O=[N+]([O-])c1ccc(Nc2nc(NCc3ccccc3)nc(N/N=C/c3ccccc3[N+](=O)[O-])n2)cc1` the inhibition was 0.43%.
`CCc1c(CCNCCCCCCNCCc2ccc([N+](=O)[O-])cc2)ccc(OC)c1OC` gave an inhibition of 12.9%.
`O=C(O)C[C@H](NC(=O)c1cc(-c2ccc3c(c2)OCO3)no1)C(=O)O.O=C(O)C[C@H](NC(=O)c1conc1-c1ccc2c(c1)OCO2)C(=O)O` was tested, and the inhibition was -2.23%.
With `COc1ccc2nccc([C@@H](O)CN3CCC(NCc4cc5c(F)ccc(F)c5[nH]4)CC3)c2c1` the inhibition was 2.77%.
Compound `CCc1ccc(C2=Nn3c(nnc3-c3cccs3)SC2)cc1` has an inhibition of -0.08%.
`COC1(C)Oc2ccc3cccc([N+](=O)[O-])c3c2C1=O` (centres undefined) gave an inhibition of -0.75%.
For `COc1ccccc1N1CCN(Cc2c(NC(C)=O)sc(C)c2C)CC1`, the inhibition was 1.44%.
`Fc1cccc(Nc2nc(NCc3ccc4ccsc4c3)nc(Nc3cccc(F)c3)n2)c1` gave an inhibition of 10.6%.
`Cc1cc(-c2ccc3c(c2)CCN(CCC2CCC(NC(=O)/C=C/c4cccc(Cl)c4)CC2)CC3)on1` (centres undefined) was tested, and the inhibition was 3.57%.
`COc1ccc2nc3cc(Cl)ccc3c(NCCCCCCNc3c4ccc(Cl)cc4nc4ccc(OC)cc34)c2c1` gave an inhibition of 9.4%.
`Oc1cc(Nc2ccnc3cc(I)ccc23)c(F)cc1Cl` showed an inhibition of 3.58%.
With `Cc1cc(C)n(Cc2ccc(C(=O)NCC3CCCCC3)cc2)n1` the inhibition was 2.61%.
`COc1ccc2nccc([C@@H](O)CN3CCC(NC(=O)C(c4cc5ccccc5o4)N4CCN(c5ccc(F)cc5)CC4)CC3)c2c1` (some centres undefined) gave an inhibition of 0.13%.
For `CCNc1cc(C(=O)N[C@@H](Cc2ccccc2)[C@H](O)CNC23CCC(CC2)CC3)cc(N2CCCCS2(=O)=O)c1`, the inhibition was 0.09%.
